Experimental data as given in ChEMBL document CHEMBL4513216, “Probing the Open Global Health Chemical Diversity Library for Multistage-Active Starting Points for Next-Generation Antimalarials” (ACS Infect Dis, 2020).
Among all 69,000 compounds or so, about 8,600 (12%) showed an effect of 50% or more. For the sample, strong results were picked, then their nearest neighbours and some compounds at random.

system: Plasmodium berghei; assay: Screen against P. berghei liver stage (PbLuc), transformed with Luciferase, at 10uM; type: functional, HepG2; conditions: tested at 10 uM

Structure (SMILES)	INHIBITION [%]
COc1ccc(N)c(N2CCN(C(C)=O)CC2)n1	42.3
OCC1(O)CCCN(Cc2nnc(-c3ccccc3)o2)CC1 (stereo unspecified)	21.2
COc1ccc(F)cc1-c1ccccc1CC1(C(=O)O)CCOCC1	26.7
N[C@@H]1c2ccccc2C2(CCN(C(=O)c3cncc(Cl)c3)CC2)[C@H]1O	8.5
CCS(=O)(=O)CCN1CCCC1c1noc(C)n1 (stereo unspecified)	16.8
Cc1ncccc1CNCC1CCN(CCO)CC1	-64.9
O=S(=O)(NCc1ccc(S(=O)(=O)N2CCCC2)s1)c1cc(Cl)cc(Cl)c1	40.6
O=C(c1ccncc1)N1CCC2(CC1)CCN(C(=O)c1cccnc1)C2	53.9
COCC(=O)N1CCCN(c2ncnc3c2CCNCC3)CC1	11.7
COCC(C)N(C)C(=O)NC1CCN(S(C)(=O)=O)CC1 (stereo unspecified)	36.2
Cc1ccc(-c2csc(N)c2C#N)c(C)c1	40.9
CN(CCCNC(=O)C1CCc2cn[nH]c2C1)c1ccccc1 (stereo unspecified)	24.3
Cc1cc(C(=O)N2CCN(c3nc4c(C)cccc4s3)CC2)no1	24.7
COc1ccccc1NCc1cscn1	27.5
Cc1ccc(CN(Cc2cc(C)no2)C2CC2)cc1	53.2
Cc1nc(CN2CCN(C(C)c3nc(C4CC4)no3)CC2)oc1C (stereo unspecified)	4.75
COc1cccc2c(=O)n(Cc3cc(C4CC4)[nH]n3)cnc12	-6.94
Cc1cccc(CN2C[C@@H]3COC[C@]3(CNC(=O)C3CCC3)C2)c1	65.7
Cc1occc1C(=O)NC1CCN(C(=O)Nc2cccnc2)CC1	46.3
Cn1cc(CC(=O)N2CCC(Nc3cccnn3)CC2)c2ccccc21	66.8
CCC(O)CN1CCN(C(=O)c2sccc2C(C)C)CC1 (stereo unspecified)	23.4
CC(C)N1CCN(C(=O)Nc2cnc3c(cnn3C(C)C)c2)CC1	27.6

Structure (SMILES)	INHIBITION [%]
CCNC(=O)N1CCC(Cc2cccc(C(N)=O)c2)C1 (stereo unspecified)	10.7
Cc1cc(S(=O)(=O)N2CCc3ccc(F)cc32)cc(C(=O)O)c1C	61.3
COCC(=O)N(C)Cc1ccc(Cl)c(Cl)c1	-11.1
O=C(c1ccnnc1)N1C[C@H](OCC2CC2)[C@H]2COC[C@H]21	-2.25
COCCN1CCc2ncnc(NC3CC3)c2CC1	-31.1
c1cnc(N2CCOC3(CCN(CC4CCOC4)CC3)C2)nc1 (stereo unspecified)	8.64
COc1cc(OC)cc(C2SCC(=O)Nc3ccsc32)c1 (stereo unspecified)	3.68
CCn1ccc(NC(=O)CN2C(=O)CC(C)(C)c3ccccc32)n1	-34.9
COCCC(=O)N1CCC(c2ccc3c(NC(C)C)n[nH]c3n2)C1 (stereo unspecified)	-36.4
CC[C@@H]1N(Cc2ccc(F)cc2)CCC[C@]12CCC(=O)N2C	21.1
CCN(CC)CC(=O)NCCc1csc(N2CCCC2)n1	9.48
O=C(c1ccco1)N1CCO[C@@H]2CNCC[C@@H]2C1	-0.388
Cc1oc(C)c(C(=O)N2CCN(Cc3cscn3)CC2)c1C	-63.3
O=C(CN1CCCC1)Nc1c2c(cc3c1CCC3)CCC2	-3.47
COCCN1C2(CCN(C(=O)c3cccs3)C2)c2ccccc2S1(=O)=O (stereo unspecified)	8.03
COCCN1CCN(Cc2ccc(F)c(C)c2)[C@H]2CS(=O)(=O)C[C@H]21	28.5
O=C(c1ccc(Cl)cc1)N1CCC(N2CCCOC2=O)CC1	48.2
CCNC(=O)N1CCC(NC(=O)NCCc2cccc(C)c2)C1 (stereo unspecified)	77.7
Cc1nnc(NCc2cccc(OCc3ccccn3)c2)c(C#N)c1C	40.1
Cc1ccc(C(=O)N2C[C@@H]3CN(c4ncccn4)C[C@@H]3C2)cn1	76.4
COCCN1CCC(c2nc3ccc(N4CCCC4)cn3n2)CC1	52
COc1ccc(-c2nccn2CC(O)CN2CCCC2)c(F)c1 (stereo unspecified)	61.5

Structure (SMILES)	INHIBITION [%]
COc1cccc(N2CCN(Cc3ccc(NC(C)=O)cc3)CC2=O)c1	38.5
CN(C)C(=O)N1C[C@H]2CC[C@@H](C1)N(C/C=C/c1ccc(F)cc1)C2	-27.7
COc1ccc2c(ccn2CCC(=O)NCCC(=O)O)c1	42.1
O=C(Cc1cccc(F)c1)N1CCc2ncnc(NC3CCC3)c2CC1	53
Cc1ccc(C(=O)N(C)CC(=O)NCC(F)(F)F)cn1	42
Cc1ccc(C(C(=O)N(C)CCc2cn[nH]c2)N(C)C)cc1 (stereo unspecified)	51.1
CC(C)Cc1ncc2c(n1)CN(C(=O)Cn1c(=O)oc3ccccc31)C2	54.5
Cc1ccc(NC2CCN(C(=O)Cc3c(C)nn(C)c3C)CC2)nn1	-3.547
Cc1ccccc1N1CCCN(C(=O)CCCn2ccnc2C)CC1	75.4
c1cncc(CN2CCC3(CCCN(c4nncs4)C3)C2)c1 (stereo unspecified)	-11.6
CCC(=O)NC1CCN(c2cccc(OC(F)(F)F)c2)C1=O (stereo unspecified)	40.6
CCN(CC(=O)NC)C(=O)Cc1csc(C(C)C)n1	62.4
Cc1noc([C@@]23CCO[C@@H]2CCN(CC2CCOCC2)C3)n1	17.3
Cc1ccc(NC2CCN(C(=O)c3cccc4[nH]ncc34)CC2)nn1	55.4
CN(C)CCNC(=O)c1ccn(-c2ccc3ccccn23)n1	13.6
COc1ncccc1NC(=O)NC1CCCN(c2ncccn2)C1 (stereo unspecified)	-19.9
COc1ccc(CNCC(C)Oc2ccccn2)cc1 (stereo unspecified)	-30.8
O=C(Cn1ccc2cc(Br)ccc21)NCc1ccc(C(=O)O)cc1	13.5
Cc1csc2c(=O)n(CCSc3cnn[nH]3)cnc12	18.5
Cc1cnn(CC2CCCCN2C(=O)c2cc(Cl)c[nH]2)c1 (stereo unspecified)	40.3
CCn1nc(C)c2nc(C(C)C)nc(NCC(C)C)c21	47.4
COC(=O)c1cc(CN2CCN(c3nc(C)cnc3C)CC2)ccc1O	51.2

Structure (SMILES)	INHIBITION [%]
CCc1noc(CC)c1CNC(=O)Nc1ccc2[nH]nnc2c1	27.2
Cc1cccc(CN2C(=O)CCC23CCN(c2ncc(F)cn2)CC3)n1	-26.8
CNC(=O)CCCNCc1c(C)nn(CC(C)C)c1N(C)C	53.3
c1cncc(N2CCCn3nnc(COCC4CC4)c3C2)c1	20.6
CN(c1ccncn1)C1CC2(CCN(C(=O)Cc3cccs3)C2)C1 (stereo unspecified)	51.5
CNC(=O)N1CCC2(CC1)CN(C)Cc1cc(F)ccc12	39.3
COc1ccc2c(c1)nc1n2[C@@H](CNCc2ncccc2C)COC1	51
Cc1cccc(C(=O)N2CC[C@H]3C[C@@H](C)O[C@@H]3C2)n1	7.31
CC(=O)Nc1ccc(Oc2ccc(CN3CCCC3)cc2F)cc1	45.1
COc1cccc(CN2CC(O)CN(C(=O)C3CCC3)CC2=O)c1OC (stereo unspecified)	49.5
CCc1ncc(C(=O)N2CCCN(C3CCCC3)CC2)cn1	43.6
CN1CCC(Oc2ccc(NC(=O)c3cccc(Cl)c3)cc2)CC1	65.1
CN(C)CCOC1CC2(CCN(c3cnccn3)CC2)c2ccccc21 (stereo unspecified)	31.9
CN(C)c1ncc(-c2cccc(F)c2)c(C2CNCCO2)n1 (stereo unspecified)	8.72
Cc1cnc(N2CCc3cc(C(=O)O)c(N(C)C)nc3CC2)nc1	31.2
CC(C)Nc1nc(O)cc(C2CC(=O)N(C3CCCCC3)C2)n1 (stereo unspecified)	-23.245
O=S(=O)(C1CC1)N1CCc2ncnc(N3CCCC3)c2CC1	-17.7
Cc1ncc(C(=O)N2CCOC(C(=O)N3CCCCC3)C2)c(C)n1 (stereo unspecified)	-5.6
Cc1ccc(CN2CCc3ncnc(-c4ccc(F)cc4)c3CC2)o1	13.7
c1ccc(Sc2ccc3c(c2)OCO3)c(CNC2=NCCN2)c1	87.1
COc1cccc(-c2cc(C(=O)NCCCC(F)(F)F)[nH]n2)c1	-16
CN(C)C1CCCN(C(=O)CCc2csc(N)n2)CC1 (stereo unspecified)	33.9

Structure (SMILES)	INHIBITION [%]
CCc1nnc(CNC(=O)CCCN2CCCCC2)s1	25.1
Cc1nc(CN2CCC3(CCCN(Cc4ccncc4)C3)C2=O)cs1 (stereo unspecified)	-36.9
CS(=O)(=O)c1ccc(Cl)c(NC(=O)NCCC2=CCCCC2)c1	0.818
CN(C)C(=O)N1Cc2ccccc2C2(CCNCC2)C1	12.4
CNS(=O)(=O)c1ccc(C(=O)N2CCCC2c2ccncc2)o1 (stereo unspecified)	36.1
Cc1cccc(CC(=O)NC2CCN(C(=O)NC(C)(C)C)CC2)c1	-38.4
c1ccc(-n2ccc(CN3CCCC(Cn4cncn4)C3)n2)cc1 (stereo unspecified)	15.3
Cc1cn2c(n1)CCC(NS(=O)(=O)c1cc(C)sc1C)C2 (stereo unspecified)	61.5
CCCN1CCC(CC(=O)N[C@H](C(=O)O)c2cccc(F)c2F)CC1	53
Cc1csc(CNC(=O)N(C)Cc2ccc([S+](C)[O-])cc2)n1 (stereo unspecified)	20.6
Cc1cc(-c2cc(S(=O)(=O)N3C[C@H](C4CC4)[C@@H](N)C3)c(C)s2)on1	45.3
Cn1c2c(c(=O)n1C)CN(S(=O)(=O)c1cccs1)CCC2	18.7
CC(C)c1ncncc1C(=O)N1CCCN(Cc2ccccc2)CC1	14.1
CCN(c1ccc(C(=O)NCCCN2CCCCC2)cc1)S(=O)(=O)CC	21.7
CC(=O)N1CCC2(CC1)CNc1c(F)cccc12	29.5
Cc1cnn(CC2CCCN2C(=O)CCc2c(C)nn(C)c2C)c1 (stereo unspecified)	0.825
CCOC(=O)c1sc(NC(=O)c2cc(=O)c(OC)c[nH]2)nc1C	8.12
CN(Cc1cnn(C)c1)C(CO)c1cccc(Br)c1 (stereo unspecified)	49
